# Reference: PubChem BioAssay (NCATS)
# Where “and” joins values, the source holds several entries; their conditions need not be identical. Equal entries are not always repeated. Records with an inconclusive call do not appear. Calls of active or inactive are those of the source. Unless noted, the call rests on the fitted dose curve; in most records, active means well fitted curve in either direction with a large enough effect (not every such curve was filed as active); inconclusive means small, poorly fitted or top-dose-only effect, or another doubt; inactive means flat fitted curve, though single readings scatter.
# Experiments:
# [1] = AP1 Signaling Pathway (AID 357); details: ME-180 AP-1-bla reporter, EGF-induced, beta-lactamase ratio, 5 h;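 further: ME-180 reporter cells stimulated with EGF at its EC50 level; on the % scale 0 is the no-effect control and ±100 the full control effect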
# Summary of the method: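 Read-out was the 460nm/530nm emission ratio (excitation 405nm) after CCF4 loading for 2.5 hours at room temperature. Cells carried an AP-1-driven beta-lactamase reporter, were stimulated with EC50 EGF plus compound for 5 hours, and AC50 values came from titrations.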
# [2] = NFAT Signaling Pathway (AID 444); details: Jurkat NFAT-bla M1, carbachol, beta-lactamase ratio, 5 h;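 further: carbachol stimulus at about its EC50 of 1 µM final; on the % scale 0 is the no-effect control and ±100 the full control effect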
# Summary of the method: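 Jurkat cells carrying an NFAT-driven β-lactamase reporter and co-transfected muscarinic M1 receptor were treated with compound plus carbachol (1 uM final, an EC50 level) for 5 h at 37 °C. CCF4 loading followed for 1 h at RT; 460/530 nm ratio gave %activity.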
# [3] = Stat Signaling Pathway (AID 446); details: ME-180 SIE beta-lactamase reporter, IL-6 stimulated, 5 h;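 further: ME-180 cervical cancer cells given 40 pM IL-6 alongside compound; SIE-controlled beta-lactamase reporter measured as 460/530 nm FRET emission ratio; on the % scale 0 is the no-effect control and ±100 the full control effect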
# Summary of the method: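 Screening format detects activators and inhibitors alike: ME-180 SIE-bla cells stimulated at 40 pM IL-6 for 5 hrs with compound, then dual-emission beta-lactamase read at 405 nm excitation.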
# [4] = molecular target: Mitogen-activated protein kinase 10 (Mus musculus) (UniProt Q61831); test: JNK3 AlphaScreen Assay (AID 530);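 further: kinase came from lysate of stimulated human HepG2 cells; signal reports phosphorylation of biotinylated GST-cJun 1-79 at Ser73 with 10 µM ATP; on the % scale 0 is the no-effect control and ±100 the full control effect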
# Summary of the method: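 JNK3 came from HepG2 lysates pre-activated with IL-1beta and TNF-alpha and phosphorylated biotinylated GST-cJun (1-79) at 10 uM ATP, pH 7.6, room temperature. Compounds were titrated. AlphaScreen signal used anti-phospho-cJun (Ser73) antibody.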
# [5] = qHTS Assay for Lipid Storage Modulators (AID 1519; calls by dose curve); details: Drosophila S3 cells, BODIPY lipid droplet/cell ratio, laser cytometry, cells loaded with oleic acid; for activity change, negative = inhibition: at 25.7 µM (top of the series)
# Summary of the method: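 Cells seeded at 5,000 per well were treated with compounds over a concentration series and loaded with oleic acid (400 uM, as added). Lipid droplet fluorescence (488 nm excitation, 500-530 nm channel) was read by laser-scanning cytometry and normalized to 20 uM Triacsin C.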
# [6] = molecular target: Ubiquitin carboxyl-terminal hydrolase 1 (Homo sapiens) (UniProt O94782); test: Inhibitors of USP1/UAF1: Pilot qHTS (AID 504865; active means well fitted curve in the direction sought with a large enough effect; an effect the other way counts as inactive or inconclusive;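 further: rhodamine fluorescence freed from ubiquitin-rhodamine substrate followed over time; top concentration of the series differs between compounds; on the % scale 0 is the no-effect control and ±100 the full control effect; nearly all actives have a fitted effect of over 35% in size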)
# Sequence of Ubiquitin carboxyl-terminal hydrolase 1 (Homo sapiens) (O94782 whole entry, looked up): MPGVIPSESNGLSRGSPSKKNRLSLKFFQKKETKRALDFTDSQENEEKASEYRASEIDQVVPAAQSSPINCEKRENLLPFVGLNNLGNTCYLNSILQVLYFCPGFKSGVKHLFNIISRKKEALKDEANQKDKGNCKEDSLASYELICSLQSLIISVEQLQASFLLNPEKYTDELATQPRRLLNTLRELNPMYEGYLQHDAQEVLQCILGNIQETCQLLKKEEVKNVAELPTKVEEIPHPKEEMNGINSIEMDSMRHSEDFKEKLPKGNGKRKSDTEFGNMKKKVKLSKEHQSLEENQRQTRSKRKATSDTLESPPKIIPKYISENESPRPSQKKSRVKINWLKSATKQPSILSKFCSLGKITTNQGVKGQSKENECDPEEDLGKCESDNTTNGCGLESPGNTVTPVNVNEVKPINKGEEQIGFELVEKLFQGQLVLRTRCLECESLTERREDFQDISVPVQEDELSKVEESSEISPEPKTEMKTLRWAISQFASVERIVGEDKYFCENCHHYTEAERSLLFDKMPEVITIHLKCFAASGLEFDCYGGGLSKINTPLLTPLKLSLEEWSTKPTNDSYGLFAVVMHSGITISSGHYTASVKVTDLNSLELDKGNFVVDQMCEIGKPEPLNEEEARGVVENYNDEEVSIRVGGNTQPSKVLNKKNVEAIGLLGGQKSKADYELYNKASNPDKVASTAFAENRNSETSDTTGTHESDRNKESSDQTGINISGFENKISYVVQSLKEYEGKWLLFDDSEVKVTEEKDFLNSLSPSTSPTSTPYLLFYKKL
# Summary of the method: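 Enzyme-free wells gave the negative control, while test wells held 1nM USP1/UAF1 preincubated with compound for 15 min at room temperature. Ub-Rho at 150nM final started the reaction, and fluorescence at 480/540 nm was recorded kinetically.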
# [7] = molecular target: Cytochrome P450 1A2 (Homo sapiens) (UniProt P05177); test: p450-cyp1a2 (AID 410; calls by dose curve; further: potency means the concentration at half of the fitted maximal effect;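 on activity change, negative = inhibition: -100% = full effect of reference inhibitor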)
# Sequence of Cytochrome P450 1A2 (Homo sapiens) (P05177 whole entry, looked up): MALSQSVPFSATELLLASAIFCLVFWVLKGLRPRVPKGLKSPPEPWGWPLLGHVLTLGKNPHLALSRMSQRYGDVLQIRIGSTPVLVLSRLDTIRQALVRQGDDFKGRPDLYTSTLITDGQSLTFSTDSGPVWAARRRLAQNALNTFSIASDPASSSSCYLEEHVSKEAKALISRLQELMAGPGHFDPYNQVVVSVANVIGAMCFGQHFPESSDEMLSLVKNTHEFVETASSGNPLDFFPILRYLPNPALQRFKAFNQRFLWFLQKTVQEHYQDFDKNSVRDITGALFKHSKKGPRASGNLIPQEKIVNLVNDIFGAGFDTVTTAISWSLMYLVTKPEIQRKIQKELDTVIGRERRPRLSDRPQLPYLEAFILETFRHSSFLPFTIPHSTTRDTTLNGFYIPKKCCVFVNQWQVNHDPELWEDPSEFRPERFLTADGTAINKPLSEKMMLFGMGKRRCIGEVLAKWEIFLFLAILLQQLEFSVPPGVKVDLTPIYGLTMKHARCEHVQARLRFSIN
# Summary of the method: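 Human CYP1A2 (20nM) demethylated Luciferin-ME at its Km (100uM) in 100mM KPO4. After 10 min compound preincubation, NADPH regeneration ran the reaction 60 min at room temperature. Luciferin was read by luminescence, normalized to 57 uM furafylline.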
# [8] = molecular target: Glucocorticoid receptor (Homo sapiens) (UniProt P04150); test: GR-GFP Redistribution (AID 450;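 active means compounds whose dose series gives a full or clear partial fitted curve of increased nuclear translocation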; further: potency means the concentration at half of the fitted maximal effect); details: U2OS GR-GFP nuclear translocation, laser cytometry, 2 h
# Sequence of Glucocorticoid receptor (Homo sapiens) (P04150 whole entry, looked up, the tested form may be a part): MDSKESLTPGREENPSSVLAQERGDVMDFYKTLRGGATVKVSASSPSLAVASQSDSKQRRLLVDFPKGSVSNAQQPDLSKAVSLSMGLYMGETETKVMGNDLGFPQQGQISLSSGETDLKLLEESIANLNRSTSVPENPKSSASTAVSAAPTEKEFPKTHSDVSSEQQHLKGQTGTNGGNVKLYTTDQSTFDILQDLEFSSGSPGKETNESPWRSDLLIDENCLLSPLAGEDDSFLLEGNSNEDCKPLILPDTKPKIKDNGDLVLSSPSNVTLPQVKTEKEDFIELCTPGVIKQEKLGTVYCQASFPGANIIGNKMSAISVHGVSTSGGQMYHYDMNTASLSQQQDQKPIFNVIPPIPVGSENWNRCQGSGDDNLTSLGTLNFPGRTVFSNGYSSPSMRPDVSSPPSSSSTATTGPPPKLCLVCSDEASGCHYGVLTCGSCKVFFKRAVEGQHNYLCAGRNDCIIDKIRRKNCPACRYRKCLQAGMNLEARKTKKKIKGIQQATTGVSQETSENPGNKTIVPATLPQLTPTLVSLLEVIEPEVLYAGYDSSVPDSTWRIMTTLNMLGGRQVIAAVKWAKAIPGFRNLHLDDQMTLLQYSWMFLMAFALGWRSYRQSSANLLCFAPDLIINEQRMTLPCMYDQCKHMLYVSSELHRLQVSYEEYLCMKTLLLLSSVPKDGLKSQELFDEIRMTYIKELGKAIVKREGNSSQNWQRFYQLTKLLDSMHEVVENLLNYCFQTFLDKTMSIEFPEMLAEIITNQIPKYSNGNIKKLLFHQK
# [9] = molecular target: Glucocorticoid receptor (Homo sapiens) (UniProt P04150); test: GR-EFC Redistribution (AID 451; calls by dose curve; further: potency means the concentration at half of the fitted maximal effect); details: CHO-K1 GR-EFC translocation, beta-gal luminescence, 2 h
# Summary of the method: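 CHO-K1 cells stably expressing nuclear-localized β-gal enzyme acceptor and GR fused C-terminally to the enzyme donor fragment; ligand-driven nuclear translocation restores β-gal by complementation. Compounds titrated up to 46 uM final, 2 h at 37 °C; luminescence read.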
# [10] = molecular target: 3',5'-cyclic-AMP phosphodiesterase 4B (Homo sapiens) (UniProt Q07343); test: qHTS Assay for Inhibitors of PDE-IV (AID 607; active means well fitted activation curve with a large enough effect in the main read-out, with a control signal flat, not every such curve was filed as active; further: % of control where 0% means no effect)
# Sequence of 3',5'-cyclic-AMP phosphodiesterase 4B (Homo sapiens) (Q07343 whole entry, looked up): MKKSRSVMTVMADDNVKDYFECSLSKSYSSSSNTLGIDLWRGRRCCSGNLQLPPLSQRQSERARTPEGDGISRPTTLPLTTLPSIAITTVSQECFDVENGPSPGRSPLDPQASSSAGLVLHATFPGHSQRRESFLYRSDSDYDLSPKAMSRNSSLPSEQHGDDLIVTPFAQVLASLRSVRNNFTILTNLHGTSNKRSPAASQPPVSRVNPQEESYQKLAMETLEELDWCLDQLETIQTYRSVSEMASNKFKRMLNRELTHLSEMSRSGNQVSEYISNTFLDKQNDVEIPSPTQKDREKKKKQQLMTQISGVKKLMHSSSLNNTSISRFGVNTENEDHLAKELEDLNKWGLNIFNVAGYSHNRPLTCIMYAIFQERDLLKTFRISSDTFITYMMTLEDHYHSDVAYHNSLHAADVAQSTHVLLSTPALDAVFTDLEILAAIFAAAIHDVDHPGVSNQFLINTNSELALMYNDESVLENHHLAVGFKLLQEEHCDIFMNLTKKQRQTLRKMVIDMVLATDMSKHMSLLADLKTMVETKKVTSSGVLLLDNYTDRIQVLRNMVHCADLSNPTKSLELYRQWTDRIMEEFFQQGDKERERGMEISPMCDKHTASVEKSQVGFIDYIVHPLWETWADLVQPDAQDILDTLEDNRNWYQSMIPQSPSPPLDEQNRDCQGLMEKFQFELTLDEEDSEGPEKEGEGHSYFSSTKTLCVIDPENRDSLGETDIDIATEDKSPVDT
# Summary of the method: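 The readout is membrane depolarisation from a cAMP-sensing CNG channel, detected with a potential dye at ex 535/em 590. Cells were HEK293-derived (endogenous PDE-IV) at 1000 cells/well, titrated up to 22.9 uM final.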
# [11] = molecular target: alpha-glucosidase (Oryza sativa, rice) (UniProt Q653V4); test: Counterscreen for Glucocerebrosidase Inhibitors: qHTS Assay for Rice alpha-Glucosidase at pH 5.0 (AID 997; active means well fitted curve in the direction sought with a large enough effect; an effect the other way counts as inactive or inconclusive;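 further: 0% = full activity with enzyme and -100% = basal without enzyme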)
# Summary of the method: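 Rice alpha-glucosidase (4 nM final) with 400 uM 4-methylumbelliferyl-alpha-D-glucopyranoside in citrate buffer pH 5.0, 20 min at room temperature, stopped at pH 10; fluorescence 365/440 nm, compounds 0.7 nM–77 uM, AC50 from Hill fits.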
# [12] = molecular target: Luciferin 4-monooxygenase (Photinus pyralis) (UniProt P08659); test: Biochemical firefly luciferase enzyme assay for NPC (AID 624030; active means well fitted curve in the direction sought with a large enough effect; an effect the other way counts as inactive or inconclusive;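 further: purified P. pyralis luciferase at 10 nM with luciferin and ATP substrate; 0% = DMSO and -100% = full luciferase inhibition by PTC124 control; nearly all actives have a fitted effect of over 70% in size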)
# Sequence of Luciferin 4-monooxygenase (Photinus pyralis) (P08659 whole entry, looked up): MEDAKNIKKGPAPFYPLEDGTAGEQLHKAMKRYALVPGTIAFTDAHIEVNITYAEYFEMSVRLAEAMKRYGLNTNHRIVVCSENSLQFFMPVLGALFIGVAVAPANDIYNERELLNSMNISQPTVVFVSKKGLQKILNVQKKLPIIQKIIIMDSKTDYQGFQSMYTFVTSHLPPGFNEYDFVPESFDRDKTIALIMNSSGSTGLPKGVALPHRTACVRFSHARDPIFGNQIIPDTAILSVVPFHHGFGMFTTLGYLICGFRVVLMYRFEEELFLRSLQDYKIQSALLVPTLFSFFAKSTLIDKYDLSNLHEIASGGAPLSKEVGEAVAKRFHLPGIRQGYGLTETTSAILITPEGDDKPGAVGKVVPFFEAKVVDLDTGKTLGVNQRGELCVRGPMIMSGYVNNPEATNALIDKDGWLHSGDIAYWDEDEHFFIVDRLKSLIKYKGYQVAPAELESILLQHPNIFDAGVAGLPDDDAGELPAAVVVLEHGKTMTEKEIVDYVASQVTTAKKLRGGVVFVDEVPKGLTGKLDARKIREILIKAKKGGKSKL
# Summary of the method: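 Counter-screen for direct inhibition of the luciferase enzyme by approved-drug library compounds, run at 10 nM enzyme in 50 mM Tris acetate (final). Luminescence was read within 5 min of enzyme-buffer addition and normalized to PTC124 versus DMSO (0%).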
# [13] = molecular target: ATP-dependent 6-phosphofructokinase (Trypanosoma brucei brucei) (UniProt O15648); test: qHTS Assay to Find Inhibitors of T. brucei phosphofructokinase: hit validation (AID 492961; active means well fitted curve in the direction sought with a large enough effect; an effect the other way counts as inactive or inconclusive)
# Sequence of ATP-dependent 6-phosphofructokinase (Trypanosoma brucei brucei) (O15648 whole entry, looked up): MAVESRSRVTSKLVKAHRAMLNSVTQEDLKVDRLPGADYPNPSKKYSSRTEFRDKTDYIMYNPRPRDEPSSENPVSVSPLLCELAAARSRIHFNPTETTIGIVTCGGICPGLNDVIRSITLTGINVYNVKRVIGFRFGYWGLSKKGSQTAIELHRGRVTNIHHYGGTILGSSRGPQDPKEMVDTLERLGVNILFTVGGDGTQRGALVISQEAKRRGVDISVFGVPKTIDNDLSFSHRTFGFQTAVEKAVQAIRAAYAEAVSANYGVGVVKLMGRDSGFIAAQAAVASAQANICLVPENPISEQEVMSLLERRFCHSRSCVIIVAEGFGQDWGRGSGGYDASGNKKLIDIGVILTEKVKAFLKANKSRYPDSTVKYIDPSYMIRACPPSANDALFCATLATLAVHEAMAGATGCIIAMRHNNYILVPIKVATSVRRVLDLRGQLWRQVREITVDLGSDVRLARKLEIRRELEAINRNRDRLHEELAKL
# Summary of the method: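 PFK 1.25 nM, F6P 0.5 mM, ATP 0.1 mM, MgCl2 5 mM, 0.1 M TEA pH 8.0, Tween20 0.01%, BSA 0.1%; 45 min RT. ADP-Glo two-step detection, luminescence. qHTS titration; curve fitting with curve-class categorization.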
# [14] = qHTS profiling for inhibitors of Plasmodium falciparum proliferation (AID 504749; active means well fitted curve in the direction sought with a large enough effect; an effect the other way counts as inactive or inconclusive;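 further: 0% = DMSO vehicle and full inhibition = artemisinin control; nearly all actives have a fitted effect of over 60% in size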); details: P. falciparum in erythrocytes, SYBR Green DNA, 72 h, at 12.8 µM (top of the series)
# Summary of the method: (§1)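 P. falciparum-infected erythrocytes (0.3% parasitemia, 2.5% hematocrit final) were exposed to compounds for 72 h at 37 C in 5% CO2, then lysed with SYBR Green buffer overnight at room temperature; parasite DNA fluorescence was normalized to artemisinin and DMSO controls.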
# AS120 = test: as above; details: P. falciparum in erythrocytes, SYBR Green DNA, 72 h; series mostly up to 28.7 µM
# Summary of the method: as §1
# CP238 = test: as above; details: P. falciparum in erythrocytes, SYBR Green DNA, 72 h; series mostly up to 12.8 µM
# Summary of the method: as §1
# CP250 = test: as above; details: P. falciparum in erythrocytes, SYBR Green DNA, 72 h; series mostly up to 12.8 µM
# Summary of the method: as §1
# CP262 = test: as above; details: P. falciparum in erythrocytes, SYBR Green DNA, 72 h; series mostly up to 12.8 µM
# Summary of the method: as §1
# CP265 = test: as above; details: P. falciparum in erythrocytes, SYBR Green DNA, 72 h; series mostly up to 12.8 µM
# Summary of the method: as §1
# FAB9 = test: as above; details: P. falciparum in erythrocytes, SYBR Green DNA, 72 h; series mostly up to 12.8 µM
# Summary of the method: as §1
# [15] = measured here: cell count channel max response
# [16] = measured here: lipid channel max response
# [17] = at 7.69 µM (top of the series) unless noted
compound,measurement,setting,value
C[C@]12CCC3c4ccc(O)cc4CCC3[C@@H]1CCC2=O (stereo partly specified),"activity change, negative = inhibition",[1]; at 17.2 µM (top of the series),0.112% (inactive)
same,"activity change, negative = inhibition",[1]; at 38 µM (top of the series),-3.57% (inactive)
same,"activity change, negative = inhibition",[2]; at 17.2 µM (top of the series),-16.8% (inactive)
same,"activity change, negative = inhibition",[2]; at 38 µM (top of the series),-2.29% (inactive)
same,"activity, negative = inhibition",[3]; at 17.2 µM (top of the series),-9.06% (inactive)
same,"activity, negative = inhibition",[3]; at 38 µM (top of the series),-20.6% (inactive)
same,Potency,[4],inactive
same,"activity change, negative = inhibition",[5],-0.972% (inactive)
same,max response,[5]; [15],-7.49%
same,max response,[5]; [16],-8.59%
same,Potency,[6],inactive
OCCN1CCN(CC/C=C2\c3ccccc3Sc3ccc(C(F)(F)F)cc32)CC1,"activity change, negative = inhibition",[1]; at 17.2 µM (top of the series),16.2% (inactive)
same,"activity change, negative = inhibition",[1]; at 38 µM (top of the series),29.4% (inactive)
same,Potency,[7],7.94 µM (active) and 5.01 µM (active)
same,"activity, negative = inhibition",[3]; at 17.2 µM (top of the series),5.96% (inactive)
same,"activity, negative = inhibition",[3]; at 38 µM (top of the series),-10.3% (inactive)
same,Potency,[8],> 46 µM (inactive) and > 20.6 µM (inactive)
same,Potency,[9],> 46 µM (inactive) and > 20.6 µM (inactive)
same,Potency,[4],inactive
same,Potency,[10],inactive
same,outcome,[11],inactive
same,"activity change, negative = inhibition",[5],-3.77% (inactive)
same,max response,[5]; [15],-13.1%
same,max response,[5]; [16],-14.8%
same,Potency,[6],inactive
CN(C)CCO[C@](C)(c1ccccc1)c1ccccn1,"activity change, negative = inhibition",[1]; at 17.2 µM (top of the series),4.7% (inactive)
same,"activity change, negative = inhibition",[1]; at 38 µM (top of the series),3.93% (inactive)
same,Potency,[7],inactive
same,"activity, negative = inhibition",[3]; at 17.2 µM (top of the series),-3.9% (inactive)
same,"activity, negative = inhibition",[3]; at 38 µM (top of the series),8.94% (inactive)
same,Potency,[4],inactive
same,Potency,[10],inactive
same,outcome,[11],inactive
same,"activity change, negative = inhibition",[5],0.849% (inactive)
same,max response,[5]; [15],16.6%
same,max response,[5]; [16],17.9%
same,Potency,[6],inactive
same,outcome,[12],inactive
CCC[C@H]1C(=O)N2C(N(C)C)=Nc3ccc(C)cc3N2C1=O,"activity change, negative = inhibition",[1]; [17],1.43% [at 17.2 µM] (inactive)
same,Potency,[7],1.58 µM (active)
same,"activity change, negative = inhibition",[2]; [17],-21% [at 17.2 µM] (inactive)
same,"activity, negative = inhibition",[3]; [17],-9.03% [at 17.2 µM] (inactive)
same,Potency,[8],> 20.6 µM (inactive)
same,Potency,[9],> 20.6 µM (inactive)
same,Potency,[4],inactive
same,Potency,[10],inactive
same,"activity change, negative = inhibition",[5],-3.21% (inactive)
same,max response,[5]; [15],-10.8%
same,max response,[5]; [16],-12%
same,outcome,[13],inactive
same,Potency,[6],inactive
same,outcome,[12],inactive
same,"activity, negative = inhibition",[14]; parasite line A,12.2% (inactive)
same,"activity, negative = inhibition",[14]; parasite line B,-0.686% (inactive)
same,Potency,AS120,inactive
same,Potency,CP238,inactive
same,Potency,CP250,inactive
same,Potency,CP262,inactive
same,Potency,CP265,inactive
same,Potency,FAB9,inactive
O=c1[nH]c(=O)n([C@@H]2C[C@H](O)[C@H](CO)O2)cc1I,"activity change, negative = inhibition",[1]; [17],9.17% [at 17.2 µM] (inactive)
same,Potency,[7],inactive
same,"activity change, negative = inhibition",[2]; [17],8.3% [at 17.2 µM] (inactive)
same,"activity, negative = inhibition",[3]; [17],11.4% [at 17.2 µM] (inactive)
same,Potency,[8],> 20.6 µM (inactive)
same,Potency,[9],> 20.6 µM (inactive)
same,Potency,[4],inactive
same,"activity change, negative = inhibition",[5],-3.3% (inactive)
same,max response,[5]; [15],2.86%
same,max response,[5]; [16],1.83%
same,outcome,[13],inactive
same,Potency,[6],inactive
same,outcome,[12],inactive
same,"activity, negative = inhibition",[14]; parasite line A,-1.96% (inactive)
same,"activity, negative = inhibition",[14]; parasite line B,14.3% (inactive)
same,Potency,AS120,inactive
same,Potency,CP238,inactive
same,Potency,CP250,inactive
same,Potency,CP262,inactive
same,Potency,CP265,inactive
same,Potency,FAB9,inactive
